# Sampled rows, rich in hits. Any-hit rate of the full collection: about 3.8%.
# PLK1 PBD block: blocks phosphopeptide binding to human PLK1 polo-box domain | 2.8% of 360,000 active | Potency, µM, without a hit: max response, negative = inhibition, most hits filed as inhibitors | AID 720504 | Plk1 PBD binding of FITC phosphopeptide, fluorescence polarization; further: potency means the concentration at half of the fitted maximal effect; series mostly up to about 57 µM; on the % scale 0 is the no-effect control and ±100 the full control effect; nearly all actives have a fitted effect of over 65% in size
# KCNH2 3.1 block: KCNH2 3.1 (human) potassium channel inhibition | U2OS KCNH2 3.1, thallium flux FluxOr; stronger effect = lower value | activity change, % (tested at about 1.8 µM) | 0.95% of 340,000 active | AID 720553;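 active means maximum activity change below -70%; inconclusive means maximum activity change from -70% to -50%; inactive means maximum activity change above -50%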;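 further: thallium influx rate constant from kinetic fluorescence after stimulation buffer; on the % scale 0 is the no-effect control and ±100 the full control effect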
#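 Normalized rate constant (relative to positive and negative DMSO controls) derived from a 2 min kinetic fluorescence read after stimulation; U2OS cells expressing the 3.1 isoform via virus at 1.77 x 10^8 /mL.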
# VDR inh: inhibitors of human vitamin D receptor. AID 504847. VDR-SRC2-3 peptide fluorescence polarization, 2 h. 0.93% of 400,000 active. Potency, µM, for inactives: max response, negative = inhibition, most hits filed as inhibitors. P11473; further: potency means the concentration at half of the fitted maximal effect; on the % scale 0 is the no-effect control and ±100 the full control effect
# Target sequence (P11473 whole entry, looked up): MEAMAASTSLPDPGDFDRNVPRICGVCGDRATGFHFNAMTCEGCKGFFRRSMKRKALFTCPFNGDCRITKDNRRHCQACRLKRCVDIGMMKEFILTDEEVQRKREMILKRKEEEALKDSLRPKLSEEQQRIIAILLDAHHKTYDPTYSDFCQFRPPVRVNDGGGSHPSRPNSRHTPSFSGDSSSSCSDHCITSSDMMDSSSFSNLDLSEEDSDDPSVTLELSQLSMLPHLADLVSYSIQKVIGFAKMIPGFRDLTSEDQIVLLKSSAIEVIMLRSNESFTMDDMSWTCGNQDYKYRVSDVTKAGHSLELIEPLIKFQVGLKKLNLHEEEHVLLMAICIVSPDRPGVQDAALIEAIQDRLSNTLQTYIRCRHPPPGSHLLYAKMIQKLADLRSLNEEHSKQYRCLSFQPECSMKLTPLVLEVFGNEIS
#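 Inhibition of the VDR/SRC2-3 peptide interaction is quantified by fluorescence polarization. Compounds (23 nl, pintool) incubate with the reagents for 2 hours at ambient room temperature.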
# MBNL1 CUG block: blocks human MBNL1 binding to CUG repeat RNA. Q9NR56. TR-FRET MBNL1-His/biotin-(CUG)12 binding, 665/545 ratio. Potency, µM (highest dose often 57.5 µM), inactives show top-dose activity change, negative = inhibition, usual class: inhibitors. 0.036% of 280,000 active. AID 2675; active means well fitted inhibition curve with a large enough effect in the signal ratio, with a control signal flat, not every such curve was filed as active; inconclusive means small, poorly fitted or top-dose-only effect, or effect the other way, or a change in a side signal; inactive means no such curve, though single readings can be large or run the other way; the % refers to the signal ratio; further: potency means the concentration at half of the fitted maximal effect; on the % scale 0 is the no-effect control and ±100 the full control effect
#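 Compounds (final 92 nM to 58 uM) are added to His-tagged MBNL1 and biotin-(CUG)12, then terbium anti-His antibody and streptavidin-XL665 (5 nM final). After 60 min at room temperature, the 665/545 nm ratio is read.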
# hERG WT inh: inhibitors of human wildtype KCNH2 potassium channel; Q12809; U2OS, BacMam KCNH2, thallium flux FluxOr; stronger effect = lower value; activity change, % at 1.84 µM; 0.37% of 340,000 active; AID 720551;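 active means maximum activity change below -70%; inconclusive means maximum activity change between -70% and -50%; inactive means maximum activity change above -50%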; further: on the % scale 0 is the no-effect control and ±100 the full control effect
#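 U2OS cells transduced with wild-type KCNH2 virus are loaded with FluxOr dye for 45 min, and thallium flux is measured in kinetic reads before and after stimulation buffer. Rate constants are normalized to DMSO controls.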
# CBFb RUNX1 block: blocks binding between human CBF-beta and RUNX1; Q01196+Q13951; AID 1477; 230,000 tested, under 10 active; Potency, µM (series often up to 59.8 µM), without a hit: at the highest dose activity, negative = inhibition, actives largely listed as inhibitors; AlphaScreen CBFb-His/RUNX1-biotin binding, biochemical; further: % of control where 0% means no effect
#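 Read-out: AlphaScreen. Format: His-CBF-beta with biotinylated RUNX1 (30 nM each) preincubated 20 min, compound 15 min, Ni-chelate plus streptavidin beads 90 min; room temperature throughout.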
# An asterisk follows results filed as active; ? = inconclusive; . = no result shown; [ ] = another dose, or the depositor's remark. Unless noted, the call rests on the fitted dose curve; in most records, active means well fitted curve in the direction sought with a large enough effect; inconclusive means small, poorly fitted or top-dose-only effect, or another doubt; inactive means no such curve, though single readings can be large; an effect the other way counts as inactive or inconclusive.
SMILES,PLK1 PBD block,KCNH2 3.1 block,VDR inh,MBNL1 CUG block,hERG WT inh,CBFb RUNX1 block
CC(/C=C1\SC(=S)N(C(C(=O)O)c2ccccc2)C1=O)=C\c1ccccc1 (stereo unspecified),26.7µM*,-0.6,-16.6%,.,7.3,-26.5%
O=C(NC1CCCCCCC1)c1cc(-c2ccccn2)nc2ccccc12,26.7µM*,-0.4,-3.5%,.,-4.4,6.2%
Cc1ccc(S(=O)(=O)N2CCN=C2SCc2ccccc2)cc1,29.9µM*,-2.4,-26.5%,2.8%,-5.8,14.7%
COC(=O)c1ccc(Cl)c(NC(=O)C2CCN(S(=O)(=O)Cc3ccccc3)CC2)c1,.,.,30.7%,.,.,.
CC(=O)N(c1ccc2oc(=O)sc2c1)S(=O)(=O)c1cccs1,?,-0.1,89.1µM*,-8.6%,-3.1,-7.8%
COc1ccc(CNCCc2ccc(Cl)cc2)cc1OCc1ccccc1,7.6%,-70.8*,-4.3%,-0.2%,-2.2,-2.3%
Cc1ccc(NC(=O)N/C=C/c2ccc(Cl)cc2)cc1,26.7µM*,-1.0,-5.2%,2.7%,4.0,-5.3%
CNC(=O)c1ccc(CSc2nc3ccncc3n2Cc2ccc(C)cc2)cc1,.,.,-5.8%,.,.,.
Cc1cccc(N2CCN(S(=O)(=O)c3c(C(=O)N4CCC(C)CC4)c(C)n(C)c3C)CC2)c1C,.,.,2.5%,.,.,.
C[C@H](NC(=O)C1CC(=O)N(c2ccc(F)cc2)C1)C(=O)N1CCCCC1 (stereo partly specified),23.8µM*,-8.4,-21.1%,-5.5%,-12.7,.
Brc1cccc(/C=N/Nc2nc(N3CCCCC3)nc(N3CCCCC3)n2)c1,.,.,.,-6.3%,.,-0.8%
O=c1c(Cl)c(Nc2cccc(Cl)c2)cnn1-c1nc2ccccc2s1,-1.5%,-106.1*,4.6%,.,-10.0,2.1%
Cc1cccc(C(=O)N2[C@@H](C(C)C)COc3cc(Br)ccc3S2(=O)=O)c1,21.2µM*,-14.6,?,.,3.4,.
COc1cccc(NC(=O)CN(C)C(=O)c2cccc(NS(=O)(=O)c3ccc(Br)cc3)c2)c1,-4.1%,5.9,4.0%,.,-5.2,.
CCn1cc(S(=O)(=O)c2ccc(C)cc2)[nH]c1=O,-1.3%,3.5,-2.3%,-2.0%,1.3,-0.6%
CC(=O)c1sc(NC(C)c2ccccc2)nc1C (stereo unspecified),-1.5%,-6.0,17.4%,5.4%,4.5,.
COc1ccc(CNCCC(c2ccc(F)cc2)c2ccc(OC)cc2)cc1 (stereo unspecified),1.7%,-87.3*,6.0%,.,-132.5*,11.5%
COc1ccccc1C(=O)Nc1ccnn1C1CCN(C)CC1,-15.0%,2.0,-3.1%,-2.9%,6.7,.
COc1ccc(NC(=O)CN(C)C(=O)c2cccc(NS(=O)(=O)c3ccc(Br)cc3)c2)cc1,-1.8%,-126.6*,-5.2%,.,-8.1,.
O=[N+]([O-])c1ccccc1-c1ccc(CN2CCN(c3ccccc3)CC2)o1,-7.8%,-11.0,-17.7%,5.3%,4.8,.
COc1cccc(SCc2noc(C(=O)NCCCN3CCOCC3)c2C(=O)NCCCN2CCOCC2)c1,-17.3%,-97.5*,-1.2%,.,-0.2,.
O=C(CN1CCN(Cc2ccccc2)CC1)N1CCCCCC1,-13.5%,-83.2*,-8.9%,.,-1.6,-0.3%
CCn1c(=N)c(C(=O)OC)cc2c(=O)n3ccccc3nc21,.,.,.,?,.,-3.3%
COc1cccc(-c2csc(-c3c(N)c(C(=O)c4ccccc4)n4ccccc34)n2)c1,.,.,8.5%,.,.,.
CC1=C(c2ccc(C(C)C)cc2)S(=O)(=O)N=C1N1CCN(C(=O)c2ccco2)CC1,26.7µM*,-10.4,?,33.2%,3.0,.
SMILES,PLK1 PBD block,KCNH2 3.1 block,VDR inh,MBNL1 CUG block,hERG WT inh,CBFb RUNX1 block
CCOC(=O)C1=C(C)OC2(O)c3ccccc3C(=O)C12O (stereo unspecified),-19.7%,5.4,5.01µM*,-3.6%,-2.0,-0.9%
COc1cc(CN(C(=O)COc2ccccc2)c2ccccn2)cc(OC)c1OC,.,.,-2.6%,.,.,.
COc1ccc(-c2onc(C)c2C)cc1S(=O)(=O)NCc1ccc(Br)cc1,.,.,2.5%,.,.,.
CCOC(=O)Cc1c(C)nc2c(-c3ccc(Cl)cc3)cnn2c1C,18.9µM*,14.6,-12.8%,8.0%,4.4,?
Cc1cc(C)nc(NS(=O)(=O)c2ccc(N=Cc3c(C)[nH]n(-c4ccccc4)c3=O)cc2)n1,26.7µM*,6.2,?,-4.1%,3.3,-9.9%
COc1cccc(CNC(=O)Cc2c(C)c3ccc(OC)c(C)c3oc2=O)c1,.,.,8.6%,.,.,.
Cc1ccc(S(=O)(=O)CCC(=O)c2ccc(F)cc2)cc1,10.6µM*,0.2,?,-0.2%,-5.4,.
CCOc1ccc(C2=NC(c3cccs3)=Nc3ccc(C(C)C)cc3N2)cc1,.,.,-12.3%,.,.,.
Cc1ccc2c(c1)C(c1ccncc1)=NNC(c1ccc(F)cc1)=N2,-4.5%,-5.5,-0.4%,5.8%,6.1,-1.1%
Cc1ccccc1-c1ccc2ncnc(N3CCNCC3)c2c1,.,.,50.1µM*,.,.,.
Oc1ccc(N=Nc2ccc3c(c2)OCCO3)c(O)c1,-3.9%,-20.7,5.6%,?,-73.0*,-26.6%
CCNc1ccc(Br)cc(C(=O)/C=C/c2ccc3c(c2)OCO3)c1=O,?,3.5,89.1µM*,18.3%,4.0,?
O=C(O)c1cccc(Nc2ccncc2[N+](=O)[O-])c1,23.8µM*,0.8,?,?,3.0,.
CSc1ccc(C(=S)N2CCN(C)CC2)cc1,29.9µM*,-6.2,-53.7%,-4.9%,-5.6,6.1%
CC(C)c1ccc(NC2CCCN(C(=O)c3cscn3)C2)cc1 (stereo unspecified),-14.9%,16.6,19.7%,-0.1%,-11.2,.
CCOc1ccc(CN2CCNC(=O)C2CC(=O)NCCCOc2cccnc2)cc1 (stereo unspecified),?,-2.2,-5.5%,1.8%,-3.3,.
COc1ccc(/C=N/NC(=O)Cn2nc(C)c([N+](=O)[O-])c2C)cc1,29.9µM*,-3.6,?,8.1%,-0.4,1.4%
O=P1(O)OP(=O)(O)OP(=O)(O)O1.[Al],.,.,0.1%,.,.,?
CSc1cccc(N2C(=O)N(CC(=O)NCc3ccccc3Cl)c3ccccc3S2(=O)=O)c1,.,.,4.6%,.,.,.
O=C(NCCCc1nc2ccccc2n1CCOc1ccccc1)C1CCCCC1,.,.,-6.8%,.,.,.
CC(=O)Nc1ccc(S(=O)(=O)NCC(=O)OCc2ccccc2)cc1,-1.3%,-11.7,16.2%,-17.3%,-11.1,6.2%
c1ccc(-c2cccc(N3CCC4(CCNCC4)CC3)c2)cc1,.,.,89.1µM*,.,.,.
